Test results: PubChem BioAssay (NCI)
Values joined by “and” are separate entries in the source; they are usually repeats but may differ in a detail not shown here. Identical values can stand only once. The panel holds about 83,000 compounds, 20% with a hit somewhere; the sample as a whole holds those more often.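 Values shown are percent growth following 48 h exposure of cells in 96-well plates to a single concentration of compound; below 10 was considered active.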 Active and inactive are the calls of the source.

system: HL-60(TB) leukemia; assay: NCI-60 one-dose screen, 48 h (100 = growth as untreated, 0 = no growth, -100 = all killed); details: 10 µM unless noted

SMILES	growth
CCCCCCCC[C@@H]1N[C@@H](C(=O)OC)Cc2c1[nH]c1ccccc21	99% (inactive)
Oc1cccnc1CN1CCOCC1	94% (inactive) and 88.5% (inactive)
OCc1cnccc1NC12CC3CC(CC(C3)C1)C2	85.3% (inactive)
COc1cc2c(cc1OCCCOc1ccc(-c3cc4ccccc4c4ccccc34)cc1)N=C[C@@H]1CCCN1C2=O	-11.8% (active)
CC(C)N1C(=O)/C(=C2\SC(=S)N(C(C)C)C2=O)SC1=S	100% (inactive)
COC(=O)/C(CCC=C(C)C)=C1\[C@@H](OC(C)=O)C[C@@]2(C)[C@H]1C[C@@H](O)[C@H]1[C@@]3(C)CC[C@H](NCCN)[C@@H](C)[C@@H]3CC[C@@]12C	-47.4% (active)
COc1cc2c(O)n(CCCn3ccnc3)c3c4cnc5cccc(c(=O)c3c2cc1OC)c54	6.68% (active)
C#CC[C@@H]1C[C@]2(C)[C@H]3CC[C@@H]4[C@H]5C(C(=C)C)CC[C@]5(C(=O)NCCCN5CCN(CCCN)CC5)CC[C@@]4(C)[C@]3(C)CC[C@H]2C(C)(C)[C@H]1OC(C)=O (some centres undefined)	-51.6% (active)
O=C(CN1CCOCC1)N1CCOCC1	101% (inactive) and 109% (inactive)
CCc1ccc(-c2ccc(NC3CCCCCC3)nn2)cc1S(N)(=O)=O	121% (inactive)
COC(=O)C1=COC(C)C2C[n+]3ccc4c([nH]c5ccccc54)c3CC12 (centres undefined)	106% (inactive) and 103% (inactive)
CC(=O)n1nc(C(=O)OC(C)C)c2cc(C)c(C)cc21	83.7% (inactive)
Cc1cc(/C=C\c2ccc3ccccc3[n+]2C)c(O)c2ncccc12	-22.4% (active)
CC1=CC[C@@H]2C(C)(C)[C@@H](O)CC[C@@]2(C)[C@@H]1COc1ccc2ccc(=O)oc2c1	76.7% (inactive)
COc1cccc([C@H]2c3[nH]c4ccccc4c3C[C@H]3C(=O)N(CCCCCCC(=O)NO)CC(=O)N23)c1	31% (inactive)
Cc1ccc(NC(=O)c2ccc(CN3CC[C@H](N(C)C)C3)c(C(F)(F)F)c2)cc1Nc1nccc(-c2cncnc2)n1	-51.3% (active)
CN(C)CCOC(=O)C(C)(C)C	89.7% (inactive)
Cc1cc(N(CCCNc2ccnc3cc(Cl)ccc23)Cc2cccs2)nc(Cl)n1	-3.12% (active)
O=C(O)CCCCSc1ncnc2nc[nH]c12	103% (inactive)
CN(C)c1ccc(/C=C/c2ccnc3ccccc23)cc1N	43.5% (inactive)

SMILES	growth
COc1ccc(C2C=C(c3ccc(Cl)cc3)N=C3SC=CN32)cc1 (centres undefined)	113% (inactive)
CC1=CC2(C)/C=C(C)/C=C\CC(O)/C=C3/C=CC(=C4C(=O)OC2(CC1C)C4=O)OC3 (centres undefined)	-54.9% (active)
COc1ccc2nc3cc(Cl)ccc3c(N)c2c1	-71.6% (active)
c1cncc(CNc2ccccc2-c2nnc(Nc3ccc4c(c3)OCCO4)o2)c1	8.71% (active)
CN1CCN(Cc2ccc(NC(=O)c3nc4ccc5[nH]ncc5c4c4c3CCC4)cc2C(F)(F)F)CC1	-59.1% (active)
CCNc1ncnc2[nH]ncc12	95.7% (inactive)
O=c1c2cc(F)ccc2sc2c(NCCN3CCCCC3)nc3ccccc3c12	57% (inactive)
O=C(Nc1ccc(Br)cc1F)c1cc(F)ccc1O	-19.7% (active)
NC(=O)c1ccc[n+]([C@@H]2O[C@H](COP(=O)([O-])OP(=O)(O)OC[C@H]3O[C@@H](n4cnc5c(N)ncnc54)[C@H](O)[C@@H]3O)[C@@H](O)[C@H]2O)c1	109% (inactive)
COC(=O)c1ccc(CSc2nnc(-c3c(C)nc4ccc(C)cn34)o2)cc1	97.5% (inactive)
CN1C(=O)/C(=C/c2cn(-c3ccccc3)nc2-c2ccccc2)SC1=S	109% (inactive)
O=C1NC(=O)C2(CCc3ccccc32)N1 (centres undefined)	93.7% (inactive) and 106% (inactive)
COC(=O)/C=C\C(=O)OC	90.5% (inactive)
O=C1C=Cc2ncccc2C1=O	57.7% (inactive)
O=C(Nc1cccc(Cl)c1)Nc1cccc(Cn2c(=O)[nH]c3ccc(Oc4ncccn4)cc3c2=O)c1	45.3% (inactive)
CCCCOc1nc2ccccc2cc1/C=C/c1cc(/C=C/c2cc3ccccc3nc2OCCCC)n(-c2ccccc2)n1	97.5% (inactive)
COc1ccc(COC(C)=O)cc1	112% (inactive)
ClC(Cl)c1nc(-c2cccnc2)n2nc(-c3ccccc3)cc2n1	14.2% (inactive)
Cn1c2c(c3ccc(Cl)cc31)-n1cccc1C2=O	64.9% (inactive)
